# High-throughput results (PubChem BioAssay)
# Coupling enz: inhibits coupling enzyme system, counter-screen for aldolase hits | coupling enzyme system counterscreen, AmpLite Red fluorescence | activity change, negative = inhibition, % at 58.2 µM, hits read low | 290,000 tested, 0.67% active; in the data active means activity change below about -30%
#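 Activity here indicates interference with the coupling reaction, not aldolase inhibition. Compounds at 57.5 uM final met coupling enzymes for 10 min at RT; substrate and AmpLite Red detection followed, with a 525/598 nm fluorescence read after 20 min.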
# ELG1 DNA repair: blocks ELG1-dependent DNA repair in HEK293T cells | 330,000 tested, 2.3% active | AID 504467 | Potency, µM (series often up to 46.1 µM), inactives show top-dose activity change, negative = inhibition, actives largely listed as inhibitors | HEK293T ELG1-luciferase reporter, luminescence, 16 h; DNA damage induced by 5-fluorouridine; further: potency means the concentration at half of the fitted maximal effect; nearly all actives have a fitted effect of over 55% in size
#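 DMSO vehicle served as the neutral condition. Each well held 2,000 cells given 5-fluorouridine plus compound; after 16 hr at 37 °C/5% CO2, ONE-Glo was added and luciferase measured 30 min later.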
# Sfp PPTase inh: Sfp phosphopantetheinyl transferase inhibition | Biochemical Sfp PPTase activity, qHTS | Potency, µM, without a hit: largest response in the series, negative = inhibition, hits mostly inhibitors | 310,000 tested, 3.5% active;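 further: the enzyme is Sfp with the accession as filed and its product quenches rhodamine fluorescence; potency means the concentration at half of the fitted maximal effect; 0% = enzyme reaction without inhibitor and -100% = no enzyme wells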
#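 Buffer: 50 mM Hepes-Na pH 7.6, 10 mM MgCl2, 0.01% Nonidet P-40, 0.01% BSA. Enzyme 15 nM, pre-exposed to compound 15 min; substrates then added and fluorescence change tracked over 30 min.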
# Giardia kill: kills Giardia lamblia; Giardia lamblia trophozoite viability; activity change, % at 7.66 µM, hits read low; 340,000 tested, 0.15% active; in the data active means activity change below about -80%; inconclusive means between about -30% and that limit;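 further: parasites exposed to compound for two days anaerobically before the ATP read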
#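 Luminescent ATP signal served as the viability read-out, measured 15-30 min after adding ATP detection reagent to trophozoites that had been incubated with compounds for 48 hrs at 37 deg C anaerobically at 100 cells/well.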
# * hit, by the source's call; ? = inconclusive; nt = no result given; ! = not active in a repeat. Hits are enriched below; roughly 5.5% of the tested compounds scored in any of these assays. Unless noted, the call rests on the fitted dose curve; in most records, active means well fitted curve in the direction sought with a large enough effect; inconclusive means small, poorly fitted or top-dose-only effect, or another doubt; inactive means no such curve, though single readings can be large; an effect the other way counts as inactive or inconclusive. Unless noted, on the % scale 0 is the no-effect control and ±100 the full control effect.
SMILES,Coupling enz,ELG1 DNA repair,Sfp PPTase inh,Giardia kill
COc1cccc2sc(N(C)c3ccccc3)nc12,-3.5,?,70.8µM*,-24.6
CCc1sc(/C=C(/C#N)C(N)=S)cc1[N+](=O)[O-],-7.0,-28.2%,2.82µM*,28.4
Fc1ccc([C@H]2CCNC[C@H]2COc2ccc3c(c2)OCO3)cc1,3.6,nt,-20.7%,nt
COc1cc(C(=O)NCCNc2nc3cc(C)ccc3cc2C#N)cc(OC)c1OC,-6.8,?,9.5%,4.7
C=CC[C@@H](CC(=O)N(CCO)Cc1ccccc1)C(=O)N[C@@H](C)COC(=O)[C@@H](CC=C)Cc1ccc(F)cc1,nt,18.3µM*,nt,5.5
CC12CCC=CC1C(c1ccc(C(F)(F)F)cc1)N(Cc1ccccc1)C2=O (stereo not given),7.0,nt,11.4%,3.8
CCSc1nc2c(c(=O)[nH]c(=O)n2C)n1CC(O)COc1ccccc1C (stereo not given),-10.1,16.4µM*,?,2.1
CC(=O)c1cn(CC(=O)Nc2ccc(C)cc2)c2ccccc12,2.0,?,29.4%,16.1
CCOC(=O)c1c(NC(=O)CCN2CCOCC2)sc2c1CC(C)(C)OC2,2.6,?,9.9%,-3.6
CCCN1C(=O)S/C(=C\c2ccc(N3CCOCC3)cc2C)C1=O,-2.6,?,0.1%,nt
NC[C@@H]1O[C@@H](O[C@H]2[C@H](O)[C@@H](O[C@@H]3O[C@@H](CO)[C@H](O)[C@@H](N)[C@@H]3O)[C@H](N)C[C@@H]2N)[C@@H](O)[C@H](O)[C@H]1O,1.0,nt,2.0%,nt
O=C(NC(=S)NNC(=O)c1cccs1)c1ccco1,-8.1,0.0%,79.4µM*,13.4
CCCCOc1ccc(C(=O)NCC(=O)NCC(c2ccc(OC)cc2)N2CCCC2)cc1 (stereo not given),nt,4.7%,nt,9.4
O=C(CSc1nc(C(F)(F)F)cc(=O)[nH]1)Nc1ccc2c(c1)OCCO2,nt,0.9%,nt,14.1
COc1cc(C(=S)N2CCOCC2)ccc1OC(=O)c1ccccc1,-0.6,10.7%,-3.1%,1.1
COc1ccc2oc(C(=O)OCC(=O)N3CCN(S(=O)(=O)c4ccccc4)CC3)c(C)c2c1,nt,-14.9%,nt,-6.9
CCOc1ncccc1C(=O)Nc1cc(C(F)(F)F)ccc1N1CCOCC1,nt,-11.0%,nt,-16.1
Cc1ccc(S(=O)(=O)N2CCCCC2)cc1NC(=O)CSc1ncccn1,nt,1.3%,nt,16.4
C/C=C1/NN(CCCN2CCN(c3cccc(Cl)c3)CC2)C(=O)N1CCOc1ccccc1,0.3,nt,-6.9%,nt
COc1ccc(-c2nc3ccc(NC(C)=O)cc3c(=O)n2Cc2ccccc2)cc1COc1ccc(NC(C)=O)cc1,nt,nt,nt,-8.1
CCCCC1=CC2=CC(=O)C(C)(OC(=O)CC)C(=O)C2=CN1C(CO)CO (stereo not given),-42.3*!,?,-9.8%,20.9
COc1ccc(C(CNC(=O)c2cc(S(=O)(=O)N3CCCC3)ccc2Cl)N2CCCC2)cc1 (stereo not given),nt,10.2%,nt,5.5
CCC(C(=O)Nc1ccon1)c1ccccc1 (stereo not given),0.4,2.6%,15.0%,5.9
CCOC(=O)COn1c(=O)c(-c2ccc(OC)c(OC)c2)[n+]([O-])c2ccccc21,-7.1,-0.3%,?,nt
CCOc1ccccc1NC(=O)CSc1ccc(-c2ccco2)nn1,nt,-23.7%,50.1µM*,25.7
SMILES,Coupling enz,ELG1 DNA repair,Sfp PPTase inh,Giardia kill
CCCCc1c(C)nc2ccc(OC)cc2c1SCCC(=O)O,nt,10.6%,3.7%,3.1
N=c1c(C(=O)NCc2ccco2)cc2c(=O)n3ccccc3nc2n1Cc1ccccc1,-2.6,?,2.5%,5.5
CCOc1ccc2nc(NCCNC(=O)c3cc(OC)c(OC)c(OC)c3)c(C#N)cc2c1,-3.2,13µM*,-2.6%,20.3
O=[N+]([O-])c1nn(-c2ccc3c(c2)OCCO3)n(O)c1=NCCC1=CCCCC1,-2.4,?,8.2%,-92.5*
O=C(Nc1ccc2c(c1)oc1ccc(S(=O)(=O)N3CCCC3)cc12)C1CC1,0.4,16.4µM*,-8.3%,-1.0
CN1CCN(c2cc(N3CCN(C(=O)c4ccco4)CC3)c3c4c(onc24)-c2ccccc2C3=O)CC1,-22.6,-1.4%,15.8µM*,1.2
CC1COc2ccccc2C1=O (stereo not given),3.5,nt,9.0%,nt
N#Cc1ccccc1CSc1ccc(-c2nc3ccccc3[nH]2)cn1,-3.4,0.0%,4.47µM*,0.6
O=C(c1ccco1)N1CCN(C(c2ccccc2)c2nnnn2Cc2cccs2)CC1 (stereo not given),0.0,14.8%,79.4µM*,4.2
Cc1ccc(S(=O)(=O)N(C(=O)c2ccncc2)c2ccc(OC(=O)c3ccncc3)c3ccccc23)c(C)c1,-11.8,?,44.7µM*,11.2
COc1ccccc1NS(=O)(=O)c1cc(NC(=O)C2CCC2)ccc1N1CCCCC1,0.0,0.0%,8.91µM*,-11.8
CC1CCN(C(=O)CNC(=O)CNS(=O)(=O)c2ccccc2)CC1,3.1,-5.3%,21.7%,-8.7
O=C(Nc1ccc(Cl)cc1)c1ccc(CN2CCc3ccccc3C2)cc1,-0.1,?,10.5%,10.3
CCCCC(=O)NNC(=S)NC(=O)c1ccc([N+](=O)[O-])cc1,2.3,?,20µM*,?
COc1cc(NC(=O)CN2CCN(CC(=O)Nc3ccccc3OC)CC2)cc(OC)c1,1.1,-25.9%,10.8%,0.4
O=C(CCCc1nc2ccccc2s1)N1CCN(c2ccccc2F)CC1,2.4,-2.5%,-4.3%,-13.1
COc1ccc(-c2csc(NC(=O)C3CCN(c4ncnc5sc(C)c(C)c45)CC3)n2)cc1OC,nt,5.17µM*,nt,-0.5
Oc1cccc(/C=N/NC(=S)Nc2cccnc2)c1O,-11.5,20.8%,?,-12.1
COC(=O)C1(C(=O)OC)CC(CO)C(=O)[C@H]1c1ccccc1 (stereo not given in full),-0.2,nt,-12.7%,nt
Fc1cccc(CSc2ccc(-c3ccco3)nn2)c1,1.2,?,15.8µM*,-16.0
COc1ccc(/C=C2\C(=O)ON=C2c2cccc([N+](=O)[O-])c2)cc1,4.2,1.7%,56.2µM*,nt
c1ccc(Nc2cccc(Nc3ccccc3)c2)cc1,-2.9,?,12.7%,9.0
CC1CN(c2nc(-c3ccccc3)nc3ccccc23)CC(C)O1 (stereo not given),0.8,13µM*,-10.5%,-2.6
O=C(CSc1nnc2c(n1)[nH]c1ccccc12)NCc1ccco1,-2.1,?,39.8µM*,10.4
COc1cccc(-n2c(CN3CCN(c4ccccc4)CC3)nc3ccc([N+](=O)[O-])cc3c2=O)c1,-6.6,18.4µM*,28.2µM*,-2.9
SMILES,Coupling enz,ELG1 DNA repair,Sfp PPTase inh,Giardia kill
CCc1nnc(NC(=O)C2CCN(C(=O)c3ccco3)CC2)s1,0.2,9.6%,5.1%,10.0
O=C(NCc1ccccc1Br)C1CCCO1 (stereo not given),0.2,7.8%,2.3%,-9.3
O=c1[nH]c2ccccc2c2ccccc12,-0.8,?,5.9%,1.6
O=C(Nc1cccc(Cl)c1)c1cc(F)cc2c1OCOC2,0.6,22.6%,31.5%,-11.5
COc1ccc2[nH]cc(/C=N/NS(=O)(=O)c3ccc(C)cc3)c2c1,-2.6,-29.0%,12.0%,-8.6
Nc1nc(=S)c2ncn(C3OC(CO)C(O)C3O)c2[nH]1 (stereo not given),0.3,-11.5%,6.31µM*,5.2
